Test [1] is described as follows: A CellTox Green Cytotoxicity Assay to monitor cytotoxicity in HEK293 cells - 32 hour (AID 1224881). Also: nearly all actives have a fitted effect of over 40% in size. A digest of the protocol:
(§1)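 HEK293 cells premixed with CellTox Green dye were seeded at 600 cells/well and left 5 h at 37 C/5% CO2 before pin transfer of 23 nL compound in DMSO. Fluorescence from dye bound to dead-cell DNA was read during 40 h treatment.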

Test [2] can be described thus: A CellTox Green Cytotoxicity Assay to monitor cytotoxicity in HepG2 cells - 0 hour (AID 1224882). Also: nearly all actives have a fitted effect of over 35% in size. A digest of the protocol: (§2)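 HepG2 cells were seeded together with the CellTox Green dye at 600 cells/well, left 5 h at 37 C/5% CO2, then given compounds in DMSO. Fluorescence from dye bound to dead-cell DNA was read repeatedly over 40 h of treatment at 37 C.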
Test [3] can be described thus: A CellTox Green Cytotoxicity Assay to monitor cytotoxicity in HEK293 cells - 8 hour (AID 1224884). Also: nearly all actives have a fitted effect of over 35% in size. Summed up: as §1
The nature of test [4]: qHTS RealTime-Glo MT Cell Viability Assay in HepG2 cells - 16 hour (AID 1224885). Also: nearly all actives have a fitted effect of over 50% in size. A digest of the protocol: (§3)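 Real-time, nonlytic viability: 600 HepG2 cells/well mixed with NanoLuc enzyme plus prosubstrate; 5 h settle, compound (DMSO) added by pintool; luminescence monitored over 40 h at 37 C.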
For orientation: Quantitative high-throughput screening tests each substance at several concentrations.

The nature of test [5]: qHTS RealTime-Glo MT Cell Viability Assay in HEK293 cells - 24 hour (AID 1224886). Also: nearly all actives have a fitted effect of over 50% in size. Summed up:
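Cells + reagent dispensed (600 cells/well, HEK293) → 5 h at 37 C/5% CO2 → 23 nL compound in DMSO pinned → 40 h at 37 C → luminescence read at 0, 8, 16, 24, 32, 40 h.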

Test [6] is described as follows: qHTS RealTime-Glo MT Cell Viability Assay in HEK293 cells - 8 hour (AID 1224887). Also: nearly all actives have a fitted effect of over 50% in size. Summed up: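 HEK293 cells mixed with RealTime-Glo reagents (NanoLuc plus cell-permeant prosubstrate) at 600 cells/well, preincubated 5 h at 37 C/5% CO2, then given 23 nL compound in DMSO. Nonlytic luminescence from viable cells was read at 0, 8, 16, 24, 32 and 40 h.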
Test [7] is described as follows: A CellTox Green Cytotoxicity Assay to monitor cytotoxicity in HEK293 cells - 16 hour (AID 1224888). Also: nearly all actives have a fitted effect of over 35% in size. A digest of the protocol:
as §1

The nature of test [8]: qHTS RealTime-Glo MT Cell Viability Assay in HepG2 cells - 0 hour (AID 1224889). Also: nearly all actives have a fitted effect of over 50% in size. A digest of the protocol: as §3
Test [9] is described as follows: A CellTox Green Cytotoxicity Assay to monitor cytotoxicity in HepG2 cells - 8 hour (AID 1224890). Also: nearly all actives have a fitted effect of over 45% in size. Summed up:
as §2

A short description of test [10]: A CellTox Green Cytotoxicity Assay to monitor cytotoxicity in HepG2 cells - 32 hour (AID 1224883). Also: nearly all actives have a fitted effect of over 50% in size. Summed up:
as §2

Several values for one entry are separate records, joined by “and”; a condition that tells them apart may be missing. Identical values can stand only once. Inconclusive results are not listed. Activity calls are given as the source filed them. Calls follow the shape of the dose curve; as a rule, active = well fitted curve in the direction sought with a large enough effect in the repeat runs; inconclusive = weak or mixed curves; inactive = no such curve, though single readings can be large; an effect the other way counts as inactive or inconclusive.
Potency is read from the fitted curve at half-maximal effect.

With `CN(C)Cc1cc(C(C)(C)C)c(O)c(C(C)(C)C)c1`, the Potency result in test [1], in [2], in test [3], in [4], in test [5] and in test [6] was “inactive” throughout. The Potency result in test [7], in [8] and in test [9] was “inactive” each time.

As to `Cc1ccc(C(=O)O)cc1`, the Potency entry in [1], in [2], in test [3], in test [4], in test [5] and in [6] was “inactive” each time. Further, the Potency result in test [7] and in test [9] was “inactive” throughout.

On to `CCOC(=O)NNc1ccc(N(CC)CC(C)O)nn1` (stereo not drawn), for which the Potency result in test [1], in test [2], in test [3], in test [4], in test [5] and in [6] was “inactive” throughout. Besides, the Potency result in test [7] and in test [9] was “inactive” in each case.

As to `O=C(O)c1cc(=O)c2ccccc2o1`, the Potency entry in test [1], in test [2], in [3], in test [4], in [5] and in test [6] was “inactive” each time. In addition, the Potency result in test [7], in test [8] and in [9] was “inactive” in each case.

Turning to `O=C1OC2(c3ccc(O)cc3Oc3cc(O)ccc32)c2ccc(N=C=S)cc21`, the Potency in [1] is 17.7 µM (active); in test [2] it was 15.8 µM (active); in test [10], 15.8 µM (active); in [3] it was 15.8 µM (active); in test [7] it was 12.5 µM (active); in test [8], 22.3 µM (active). In addition, in test [9], the Potency is 15.8 µM (active).

Regarding `CCCCCCCC/C=C\CCCCCCCCN`, the Potency in [1] was 23.9 µM (active); in test [3] it was 23.9 µM (active); in test [4] it was 23.9 µM (active); in test [5] it was 21.3 µM (active); in [6] it was 23.9 µM (active); in test [7] it was 23.9 µM (active). Also, the Potency entry in test [2] was “inactive”.

Consider `Cc1ccc(C(C)C)cc2c(C)ccc1-2`, for which the Potency result in test [1], in test [2], in test [3], in test [4], in test [5] and in test [6] was “inactive” throughout. Also, the Potency entry in test [7], in test [8] and in test [9] was “inactive” throughout.

In the case of `COC(C)=O`, the Potency entry in test [1], in test [2], in [3], in [4], in test [5] and in test [6] was “inactive” in each case. The Potency entry in test [7], in [8] and in test [9] was “inactive” each time.

For `O=C1C(c2[nH]c3ccc(S(=O)(=O)O)cc3c2O)=Nc2ccc(S(=O)(=O)O)cc21`, the Potency result in test [1], in [2], in test [10], in test [4], in [5] and in test [6] was “inactive” throughout. Besides, the Potency result in test [7], in test [8] and in test [9] was “inactive” in each case.

Regarding `Clc1ccnc(Cl)n1`, the Potency result in [1], in [2], in [3], in [4], in test [5] and in [6] was “inactive” throughout. Also, the Potency result in test [7], in test [8] and in test [9] was “inactive” in each case.

Turning to `Nc1nc(-c2ccccc2)cs1`, the Potency result in test [1], in test [2], in test [3], in [4], in test [5] and in [6] was “inactive” throughout. The Potency entry in test [7] and in [9] was “inactive” throughout.

For `O=C(O)c1cc(N=Nc2ccc([N+](=O)[O-])cc2)ccc1O`, the Potency entry in [1], in test [2], in test [3], in [4], in test [5] and in test [6] was “inactive” throughout. In addition, the Potency entry in test [7], in test [8] and in test [9] was “inactive” throughout.

`C=Cc1ccccc1C=C`: the Potency entry in test [1], in [2], in [3], in test [4], in test [5] and in test [6] was “inactive” each time. Besides, the Potency result in [7], in test [8] and in test [9] was “inactive” each time.

For `O=c1oc2cc(O)ccc2c2oc3cc(O)ccc3c12`, the Potency entry in test [1], in test [2], in test [3], in test [4], in test [7] and in test [8] was “inactive” throughout. Besides, in [9], the Potency entry is “inactive”. In addition, the Potency is 21 µM (active) in test [5] and 16.7 µM (active) in test [6].

Take `O=C(/C=C/c1ccc(O)c(O)c1)O[C@@H](C(=O)O)[C@@H](OC(=O)/C=C/c1ccc(O)c(O)c1)C(=O)O`: the Potency entry in test [1], in [2], in test [3], in [4], in [5] and in [6] was “inactive” throughout. Moreover, the Potency entry in test [7], in test [8] and in [9] was “inactive” each time.

Consider `CCC(CC)C(C)CCOC(C)=O` (stereo not drawn), for which the Potency entry in [1], in test [2], in test [3], in test [4], in test [5] and in test [6] was “inactive” each time. The Potency entry in [7], in test [8] and in [9] was “inactive” in each case.

Take `CCC(C)n1ncn(-c2ccc(N3CCN(c4ccc(OC[C@H]5CO[C@](Cn6cncn6)(c6ccc(Cl)cc6Cl)O5)cc4)CC3)cc2)c1=O` (stereo partly drawn): the Potency entry in [1], in test [2], in test [10], in test [7], in test [8] and in test [9] was “inactive” each time.

Consider `O=C(O)Cc1ccc2c(c1)C(=O)c1ccccc1CO2`, for which the Potency result in [1], in test [2], in [3], in [4], in test [5] and in test [6] was “inactive” throughout. Further, the Potency result in test [7], in test [8] and in [9] was “inactive” each time.

`Fc1ccc(C(c2ccc(F)cc2)N2CCNCC2)cc1`: the Potency result in [1], in [2], in test [3], in [4], in test [5] and in test [6] was “inactive” each time. Also, the Potency result in [7], in test [8] and in test [9] was “inactive” throughout.

With `CCCC(=O)OC(C)(C)Cc1ccccc1`, the Potency result in test [1], in [2], in test [3], in [4], in [5] and in test [6] was “inactive” throughout. The Potency result in test [7], in test [8] and in [9] was “inactive” each time.

Consider `Nc1nc(N)nc(-c2cc(Cl)ccc2Cl)n1`, for which the Potency result in [1], in test [2], in [3], in test [4], in test [5] and in test [6] was “inactive” each time. The Potency entry in [7], in test [8] and in test [9] was “inactive” throughout.

`CCCCOC(=O)CC`: the Potency result in [1], in [2], in test [3], in test [4], in test [5] and in test [6] was “inactive” each time. The Potency result in test [7], in test [8] and in [9] was “inactive” each time.

As for `S=c1nccc[nH]1`, the Potency result in test [1], in test [2], in test [3], in test [4], in test [5] and in [6] was “inactive” each time. In addition, the Potency result in [7], in test [8] and in test [9] was “inactive” throughout.

As for `O=C1c2ccccc2C(=O)N1SC1CCCCC1`, the Potency in test [1] is 12.3 µM (active) and 24.5 µM (active); in test [4], 38.9 µM (active); in test [5], 34.6 µM (active) and 34.7 µM (active); in test [6], 38.9 µM (active); in test [7] it was 43.6 µM (active). Moreover, the Potency result in [2], in test [3] and in test [8] was “inactive” in each case.

On to `Cc1cc(C(C)(C)C)c(O)c(C)c1Cn1c(=O)n(Cc2c(C)cc(C(C)(C)C)c(O)c2C)c(=O)n(Cc2c(C)cc(C(C)(C)C)c(O)c2C)c1=O`, for which the Potency entry in [1], in [2], in test [10], in [3], in [7] and in test [8] was “inactive” each time. Also, in test [9], the Potency entry is “inactive”.

`O=S(=O)(O)c1ccc(N=Nc2c(O)ccc3ccccc23)cc1`: the Potency result in test [1], in test [2], in test [10], in [3], in test [7] and in [9] was “inactive” in each case.

`CCn1c2ccccc2c2cc([N+](=O)[O-])ccc21`: the Potency result in test [1], in [2], in test [10], in test [3], in [7] and in [8] was “inactive” in each case. Further, in test [9], the Potency result was “inactive”.

For `Cc1c(C)c2c(c(C)c1O)CC[C@@](C)(CCC[C@H](C)CCC[C@H](C)CCCC(C)C)O2`, the Potency result in test [1], in [2], in [3], in test [4], in test [5] and in [6] was “inactive” each time. The Potency entry in test [7], in [8] and in [9] was “inactive” each time.

`CC(=O)OCC=C(C)C`: the Potency result in test [1], in test [2], in test [3], in test [4], in [5] and in test [6] was “inactive” each time. Also, the Potency entry in test [7], in [8] and in test [9] was “inactive” throughout.

As for `CCO[C@@H]1O[C@H](C(COCc2ccccc2)OCc2ccccc2)[C@H](OCc2ccccc2)[C@H]1O` (stereo partly drawn), the Potency result in [1], in test [2], in [10], in [3], in [7] and in [9] was “inactive” in each case.

As for `CN1CCN2c3ccccc3Cc3ccccc3C2C1` (stereo not drawn), the Potency entry in test [1], in test [2], in [3], in [4], in test [5] and in [6] was “inactive” in each case. The Potency entry in test [7] and in test [9] was “inactive” each time.

As for `CC1(C)[C@@H](O)CC[C@]2(C)[C@H]3C(=O)C=C4[C@@H]5C[C@@](C)(C(=O)O)CC[C@]5(C)CC[C@@]4(C)[C@]3(C)CC[C@@H]12`, the Potency result in test [1], in test [2], in test [3], in test [4], in test [5] and in test [6] was “inactive” throughout. The Potency entry in test [7], in test [8] and in test [9] was “inactive” each time.

For the molecule `CN(C)C(=O)COC(=O)Cc1ccc(OC(=O)c2ccc(N=C(N)N)cc2)cc1`, the Potency entry in test [1], in [2], in test [3], in test [4], in test [5] and in test [6] was “inactive” each time. For the same molecule, the Potency result in test [7], in test [8] and in test [9] was “inactive” throughout.

Turning to `CCOc1ccc2ccccc2c1C(=O)N[C@@H]1C(=O)N2[C@@H]1SC(C)(C)[C@@H]2C(=O)O`, the Potency entry in test [1], in test [10], in test [3], in test [4], in test [5] and in [6] was “inactive” in each case. Besides, the Potency entry in [7] and in test [8] was “inactive” each time.

The values above are taken from PubChem BioAssay (Tox21).
